Reference: PubChem BioAssay
Some of the results follow. The source made the active and inactive calls.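 Rule for the calls, unless noted: active = mean inhibition above about 50% in the one-dose retest (limit read from the data); inactive = the rest.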

Columns and labels:
[1] = biological target: Sentrin-specific protease 8 (Homo sapiens) (UniProt Q96LD8); assay: SENP8 protease inhibitors, retest, confirmation, biochemical, luminescence, single concentration (AID 488912;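 active = mean inhibition across replicates above about 50%, limit read from the data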); settings: Recombinant SENP8, Z-RLRGG-aminoluciferin luminescence, 60 min; at 12.5 µM; hits give high values
Sentrin-specific protease 8 (Homo sapiens), sequence (Q96LD8 whole entry, looked up): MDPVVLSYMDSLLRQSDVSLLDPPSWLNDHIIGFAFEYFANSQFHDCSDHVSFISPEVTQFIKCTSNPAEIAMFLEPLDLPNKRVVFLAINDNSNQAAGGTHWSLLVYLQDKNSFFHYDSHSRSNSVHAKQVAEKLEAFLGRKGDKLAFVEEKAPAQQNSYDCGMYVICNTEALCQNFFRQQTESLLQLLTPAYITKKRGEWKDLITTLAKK

[2] = biological target: Sentrin-specific protease 6 (Homo sapiens) (UniProt Q9GZR1); assay: SENP6 protease inhibitors, confirmation, biochemical, luminescence, single concentration (AID 488915); settings: recombinant SENP6, Z-RLRGG-aminoluciferin luminescence; at 12.5 µM; hits give high values
Sentrin-specific protease 6 (Homo sapiens), sequence (Q9GZR1 628-1112 limits assumed): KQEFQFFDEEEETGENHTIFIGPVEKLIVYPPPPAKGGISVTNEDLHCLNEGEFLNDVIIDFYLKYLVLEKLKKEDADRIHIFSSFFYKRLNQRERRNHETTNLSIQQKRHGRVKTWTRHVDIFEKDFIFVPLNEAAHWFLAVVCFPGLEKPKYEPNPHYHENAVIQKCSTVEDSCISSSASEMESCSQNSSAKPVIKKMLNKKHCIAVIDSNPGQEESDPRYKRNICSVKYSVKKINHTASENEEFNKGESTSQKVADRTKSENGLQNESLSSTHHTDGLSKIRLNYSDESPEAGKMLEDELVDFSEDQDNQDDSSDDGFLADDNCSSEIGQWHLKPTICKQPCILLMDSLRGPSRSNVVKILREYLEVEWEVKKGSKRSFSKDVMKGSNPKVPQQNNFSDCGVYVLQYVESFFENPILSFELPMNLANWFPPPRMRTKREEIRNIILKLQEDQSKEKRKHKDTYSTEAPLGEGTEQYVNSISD

[3] = biological target: Sentrin-specific protease 7 (Homo sapiens) (UniProt Q9BQF6); assay: SENP7 protease inhibitors, retest, confirmation, biochemical, luminescence, single concentration (AID 488917); settings: recombinant SENP7, Z-RLRGG-aminoluciferin luminescence, 40 min; at 12.5 µM; hits give high values
Sentrin-specific protease 7 (Homo sapiens), sequence (Q9BQF6 706-1050 limits assumed): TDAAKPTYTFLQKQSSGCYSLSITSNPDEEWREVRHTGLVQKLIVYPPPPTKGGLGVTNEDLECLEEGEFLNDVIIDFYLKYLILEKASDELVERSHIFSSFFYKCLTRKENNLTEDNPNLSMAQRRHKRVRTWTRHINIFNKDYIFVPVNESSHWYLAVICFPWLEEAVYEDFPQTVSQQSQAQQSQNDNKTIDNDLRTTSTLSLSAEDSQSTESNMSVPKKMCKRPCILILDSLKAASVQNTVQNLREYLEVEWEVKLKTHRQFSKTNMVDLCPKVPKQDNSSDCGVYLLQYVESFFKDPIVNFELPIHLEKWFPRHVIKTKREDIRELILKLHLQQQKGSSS

Caspase-3 (Homo sapiens) = Caspase-3 (Homo sapiens) (UniProt P42574); assay: caspase-3 protease inhibitors, confirmation, selectivity assay for SENP inhibitor project, biochemical, single concentration (AID 488918;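 active = mean inhibition above about 50%, limit read from the data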;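 note: plate controls were enzyme with DMSO for no effect and wells without caspase-3 for full effect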); settings: purified caspase-3, Z-DEVD-aminoluciferin luminescence, 60 min; at 12.5 µM; hits give high values
Caspase-3 (Homo sapiens), sequence (P42574 28-227 limits assumed): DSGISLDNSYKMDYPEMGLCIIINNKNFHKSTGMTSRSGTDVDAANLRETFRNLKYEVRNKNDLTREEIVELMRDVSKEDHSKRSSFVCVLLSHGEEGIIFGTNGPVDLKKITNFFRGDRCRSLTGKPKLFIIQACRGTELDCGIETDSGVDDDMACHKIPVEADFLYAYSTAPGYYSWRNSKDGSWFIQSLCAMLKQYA

[4] = luciferase luminescence interference by compounds, confirmation, artefact control for SENP inhibitor project, biochemical, single concentration, SENP8 reaction pre-completed (AID 488919;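 active = mean inhibition above about 50% when retested at one dose, limit read from the data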;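 note: plate controls were DMSO wells with completed reaction for no effect and substrate without enzyme for full effect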); settings: Pre-incubated SENP8/Z-RLRGG-aminoluciferin, at 12.5 µM, hits give high values

Measured: inhibition

CSC1=N/C(=C\C=C\c2cccs2)C(=O)S1
active: [1] 69.4% | [2] 75.6% | [3] 85.3% | Caspase-3 (Homo sapiens) 68.1% | [4] 52.2%

CC(OC(=O)c1ccc2ccccc2n1)C(=O)c1ccccc1 (stereo not given)
inactive: [2] 50%
active: [1] 54.3% | [3] 87.7% | Caspase-3 (Homo sapiens) 75% | [4] 64.5%

CCOc1ccc2nc(C(=O)N3CCCC(C)C3)sc2c1 (stereo not given)
active: [1] 59.3% | [2] 68.3% | [3] 86.3% | Caspase-3 (Homo sapiens) 62.5% | [4] 66.4%

O=C(Nc1ncc([N+](=O)[O-])s1)C1COc2ccccc2O1 (stereo not given)
inactive: [4] 48.6%
active: [1] 98.8% | [2] 99.8% | [3] 103% | Caspase-3 (Homo sapiens) 98.4%

CC(=NCc1ccco1)c1c(C(F)(F)F)[nH]n(-c2nc3ccccc3s2)c1=O
active: [1] 91.7% | [2] 91.9% | [3] 99.8% | Caspase-3 (Homo sapiens) 98.1% | [4] 89.3%

CC1=CC(=C(C#N)c2nc3ccccc3s2)C=C(C)N1c1ccc(F)cc1F
inactive: [1] 12.4% | [2] 19% | [3] -0.4% | Caspase-3 (Homo sapiens) -3.2% | [4] -9.8%

Cc1ccc(-n2cc3ccc([N+](=O)[O-])cc3n2)cc1
inactive: [1] -5.1% | [2] 20.7% | Caspase-3 (Homo sapiens) 18.7% | [4] -2.9%
active: [3] 61.5%

Fc1ccc(COc2ccc(-c3nnco3)cc2)cc1
inactive: [1] 29%
active: [2] 60.4% | [3] 85.8% | Caspase-3 (Homo sapiens) 67.9% | [4] 65.6%

C/C(=N\NC(=O)c1ccoc1C)c1ccccc1O
inactive: [1] 38.5% | [2] 36.8%
active: [3] 80.7% | Caspase-3 (Homo sapiens) 77.3% | [4] 63%

CC(C)N(C(=O)Cn1cc(SCC(=O)N2CCCC2)c2ccccc21)C(C)C
inactive: [1] -29.2% | [2] -18.1% | [3] -8.3% | Caspase-3 (Homo sapiens) -6.3% | [4] -6.7%

COc1ccc(Cc2nnc(SCC(=O)c3cccc([N+](=O)[O-])c3)n2C)cc1
inactive: [1] -3.9% | [2] 1.7% | [3] 6.9% | Caspase-3 (Homo sapiens) 4.6% | [4] -2.3%

O=C(NC(=O)c1ccccc1)Nc1ccccc1O
inactive: [1] -10% | [2] 6.3% | [4] 23.8%
active: [3] 69.7% | Caspase-3 (Homo sapiens) 73.3%

Cc1ccc(/C=N/NC(=O)c2cc3ccccc3cc2O)o1
active: [1] 67% | [2] 65.9% | [3] 89.2% | Caspase-3 (Homo sapiens) 76.8% | [4] 77.6%

O=C(Nc1ccc(C(=O)O)c(O)c1)c1ccccc1
active: [1] 73% | [2] 73.7% | [3] 94.9% | Caspase-3 (Homo sapiens) 93.7% | [4] 82.8%

Cc1cc(C(=O)Nc2nnc(C3CC3)s2)c(C)s1
active: [1] 63.4% | [2] 80.8% | [3] 94.1% | Caspase-3 (Homo sapiens) 83.7%
inactive: [4] 16.4%

c1ccc(-c2noc(-c3cccs3)n2)nc1
active: [1] 90% | [2] 91.3% | [3] 98.9% | Caspase-3 (Homo sapiens) 95.4% | [4] 90.1%

CCOC(=O)c1cnc2[nH]c3ccccc3n2c1=O
inactive: [1] 30.1%
active: [2] 79% | [3] 96.4% | Caspase-3 (Homo sapiens) 94.2% | [4] 65.2%

O=c1oc2cc(O)ccc2cc1-c1ccc(F)cc1
active: [1] 98.4% | [2] 99.7% | [3] 103% | Caspase-3 (Homo sapiens) 98.2% | [4] 95.4%

O=C(Nc1ccncc1)c1cc2ccccc2o1
inactive: [1] 49.1% | [2] 44% | [4] 49.3%
active: [3] 76.1% | Caspase-3 (Homo sapiens) 75.6%

CCC(=O)Nc1ccc(C(=O)Nc2cccc(OC)c2)cc1
inactive: [1] 42.4% | [2] 39%
active: [3] 71.9% | Caspase-3 (Homo sapiens) 69.1% | [4] 52.9%

COc1ccc(/C=C2/SC(=O)N(CCCCCC(=O)Nc3ccccc3C(=O)O)C2=S)cc1
inactive: [1] -4.2% | [2] 0.2% | [3] 2.7% | Caspase-3 (Homo sapiens) -3.8% | [4] 8.6%

CCSc1nnc(NC(=O)c2ccc(C)cc2)s1
active: [3] 51.1%
inactive: [1] 33.7% | [2] 23.5% | Caspase-3 (Homo sapiens) 27.1% | [4] 2%

Cc1sc(NC(=O)c2ccc3ncsc3c2)c(C(N)=O)c1C
inactive: [1] -15.3% | [2] -7.6% | [3] -2.8% | Caspase-3 (Homo sapiens) 3.3% | [4] -10.5%

Cc1cccc(NS(=O)(=O)c2cccc(C(=O)NNC(=O)c3ccccc3O)c2)c1
inactive: [1] 26.9% | [4] 49.9%
active: [2] 54.5% | [3] 75.5% | Caspase-3 (Homo sapiens) 56.8%

O=C(OC1CCOC1=O)c1ccc(-c2nc3ccccc3s2)s1 (stereo not given)
active: [1] 92.5% | [2] 95.8% | [3] 100% | Caspase-3 (Homo sapiens) 96.3% | [4] 83.8%
